The campaign covered roughly 69,000 compounds. About 8,600 (12%) showed an effect of 50% or more. The entries come from a sample that favours strong results as a whole.

The subject of this experiment is Plasmodium berghei. As to the kind of experiment: Screen against P. berghei liver stage (PbLuc), transformed with Luciferase, at 10uM. It is filed as functional, HepG2. To be noted: tested at 10 uM.
As for `O=C(c1ccc(C2CCCN2C(=O)c2ccc[nH]2)s1)N1CCSCC1` (stereo not given), the INHIBITION came to -32.2%. For `CSc1ccccc1C(C(=O)O)N(C)CC1CCOCC1` (stereo not given) the value was -0.27%.

Regarding `COCCc1noc(CNC2CCCN(c3cccnn3)C2)n1` (stereo not given), the INHIBITION came to 21.8%. With `O=S1(=O)c2cccnc2OC(Cc2ccccc2)CN1CC1CC1` (stereo not given) the figure was 24.5%. Consider `CC(C)c1nc(CNC2CCN(C(=O)OC(C)(C)C)CC2)cs1`, for which the INHIBITION is reported as 47%.

`O=C(C1CC1)N1CC[C@H]2C(=O)N(c3ccsc3)CCO[C@H]2C1`: the INHIBITION came out at 33%. In the case of `Fc1ccccc1CN1CCC[C@H](Cn2nnc(-c3cccs3)n2)C1`, the INHIBITION is given as 21.6%. As for `CN(Cc1ncc(C(C)(C)C)o1)CC1CCCN1c1cccnn1` (stereo not given), the INHIBITION came out at 86.6%. For `COC(=O)c1ccoc1CN(C1CC1)C1CCS(=O)(=O)C1` (stereo not given) the value was 42.8%; for `CC(=O)c1ccc(-n2ccc3nc(N4CCCC4)ncc3c2=O)cc1`, -82.2%; for `O=C(CN1CCN(c2nccs2)CC1)Nc1cccnc1`, -24.2%. For `CCC(C)C(=O)NCc1cccc(OCCN(C)C2CCOCC2)c1` (stereo not given) the value was 39.5%; for `CN1CCC(N2CC[C@@H]3[C@@H](CCC(=O)N3CCC3=CCCCC3)C2)CC1`, 33.9%. With `CN1CC(=O)N(C2CCC2)Cc2c(NC3CCNCC3)ncnc21` the figure was 20.9%; with `Cc1cc(C(=O)N2C[C@@H]3C(CN(C)CCc4ccccn4)[C@@H]3C2)c(C)o1` (stereo not given in full), 41.5%.

In the case of `CCN(CC)C(=O)c1nnsc1-c1ccc(Cl)cc1`, the INHIBITION is 33.9%.

Regarding `Cc1cccn2c(CNC(C)CCc3ccc(O)cc3)cnc12` (stereo not given), the INHIBITION came out at 65.8%. With `COCC(=O)N1CCOC(c2cccc(-c3cncnc3)n2)C1` (stereo not given) the figure was 38.2%; with `CCC(c1ccccc1)S(=O)(=O)CCO` (stereo not given), 61.8%; with `CCn1cnnc1CNC(=O)N1CCOCC1`, -4.1%. As for `N#Cc1ccc(S(=O)(=O)NC(=O)COc2ccc3c(c2)CCC3)cc1`, the INHIBITION is listed as 29.25%. Take `Cc1cnc(C)c(-c2cc(O)c3c(c2)CN(c2ncccn2)CCO3)n1`: the INHIBITION was determined as 53%.

For the molecule `O=C(NCc1ncc(-c2ccccc2)o1)NC1CCC(O)CC1` (stereo not given), the INHIBITION turned out to be 61.9%. For `Cc1nc(N(C)C)nc(N2CCC3(CC2)CNC(=O)O3)c1C` the value was -12.1%; for `N[C@@H](Cc1ccccc1)c1nnc(S(=O)(=O)Cc2ccc(Cl)cc2)o1`, 15.4%; for `Cc1nc(CCC(N)=O)cc(C2CCNCC2)n1`, -10.8%. For `CC(=O)N1CCN(C(=O)C(C)OCC(F)(F)F)CC1` (stereo not given) the value was -22.8%; for `Cc1ccc(C)c(NC(=O)c2n[nH]c(-n3cnnc3)n2)c1`, 36.3%. For `CC(Oc1ccc(F)cc1F)C(=O)N1CCC2(CCCO2)CC1` (stereo not given) the value was 14.9%; for `Cc1noc(C)c1CN1CC2(CCCCN2C)CC1=O` (stereo not given), 39.3%; for `COc1cccc(CN2CCC3(CCN(c4ncc(F)cn4)CC3)C2)c1`, 46.7%. For the molecule `Cc1c(NC(C)C(C)C)cccc1C(=O)NCc1nnc(C)n1C` (stereo not given), the INHIBITION is -20.8%. As for `CN(C)S(=O)(=O)c1ccc(CNc2ccc(Cl)cn2)cc1`, the INHIBITION amounted to 79.8%. With `O=C(c1cccnc1)N1CCC(c2nc(O)cc(-c3ccncc3)n2)C1` (stereo not given) the figure was 1.5%. On to `Cc1ccc(N2CCCC(NCc3cccc4c3OCO4)C2)nn1` (stereo not given), for which the INHIBITION turned out to be 16.8%. For the molecule `Cc1ccc(S(=O)(=O)NCCCN2CCC(O)CC2)cc1Cl`, the INHIBITION was 51.4%. For `COCCN(Cc1cnn(C)c1)C(=O)C1COc2c(cccc2OC)C1` (stereo not given) the value was 22.3%.

For the molecule `Cc1cnn(CC2CCCN2C(=O)c2ccc(OCC3CC3)nc2)c1` (stereo not given), the INHIBITION was found to be -15%. With `CN(C)CC(=O)N1CCC2(CCc3cc(-c4cccnc4)ccc32)CC1` the figure was 15.3%.

Consider `CN(Cc1ccccc1)c1ncccc1CNC1CN2CCC1CC2` (stereo not given), for which the INHIBITION came out at 62.6%. With `Cc1cccnc1CN1CC[C@@](C)(O)[C@H](Oc2ccccc2)C1` the figure was 24.4%; with `Cc1nn(C)c(C)c1-c1cnc(C2CCCN(C)C2)cn1` (stereo not given), -28.6%. For `Cc1cnc(N2CCc3c(CNc4ccnc(C)n4)cncc3C2)nc1` the value was 94.6%; for `COc1c(C2CCCN2C(=O)c2cnc(C)cn2)c(C)nn1C` (stereo not given), -14.7%; for `Cn1c(C(N)=O)cc2c1CN(C(=O)C1CC(=O)N(C(C)(C)C)C1)CC2` (stereo not given), 48%.

Consider `CN(C)C(=O)COCc1nn(C)c2c1CCN(Cc1ccco1)C2`, for which the INHIBITION is recorded as 13.3%. For `Cc1noc(C)c1CCC(=O)N[C@@H]1CCC[C@@H](Oc2cccnc2)[C@@H]1O` the value was -27.1%.

Regarding `Cc1cc(C)n(CC2CCCN2C(=O)c2ccnc(N(C)C)c2)n1` (stereo not given), the INHIBITION is on record as 3.73%. For `O=C(O)CN(C(=O)c1ccccc1)[C@H]1C[C@H]2CCOC[C@H]2C1` the value was -6.53%; for `CCN1CCN(C2CCN(Cc3nc(C)c(C)o3)CC2)C1=O`, 44.1%; for `CC1N(C)C(=O)COC12CCN(Cc1nccs1)CC2` (stereo not given), 69.7%.

In the case of `CS(=O)(=O)N1C[C@@H](C(=O)Nc2cnccn2)C[C@H]2OCC[C@H]21`, the INHIBITION worked out at 39.3%. For `Cc1noc([C@@H]2C[C@H]3OCC[C@H]3N(C(C)C)C2)n1` the value was -18.2%; for `Cc1ccc(C(=O)NS(C)(=O)=O)cc1S(C)(=O)=O`, 1.79%; for `Cn1c(CCN2CCN(c3ccc(O)cc3)CC2)nc2ccccc21`, 61.9%.

For the molecule `Cc1nn(C2CCCC2)c2nc(C(C)(C)CN3CCN(C)CC3)[nH]c12`, the INHIBITION came to 49.4%. With `O=C([C@@H]1CCCO1)N1CCOCC2(CCN(Cc3cccnc3)C2)C1` (stereo not given in full) the figure was 40.3%; with `CC(C)(C)c1ncc(CNCC2CN(C3CC3)CCO2)s1` (stereo not given), 37.7%. For `Cc1ccc(C(=O)N(C)S(C)(=O)=O)cc1Cl` the value was 61.9%; for `Cc1csc(C(C#N)C(=O)NCc2ccccc2)n1` (stereo not given), 52.6%. With `Cc1[nH]c2ccccc2c1-c1ccnc(NC[C@H](O)CO)n1` the figure was 27.8%. Take `Cc1nn(CCC(=O)NC2CCCOC2)c(C)c1C` (stereo not given): the INHIBITION was 3.35%. For `Cc1nc(CNC(=O)Nc2c(C)n[nH]c2C)cs1` the value was 19.9%; for `CCOc1cccc(C2CC(=O)NCc3nc(N)sc32)c1` (stereo not given), 42.2%; for `CC[C@@H]1N(CC2CC2)CCC[C@]12CCC(=O)N2`, 65.9%.

Consider `Cc1csc(C2(NCc3nc(-c4ccco4)oc3C)CCCC2)n1`, for which the INHIBITION amounted to 64.5%. For `CC(C)COC(C)C(=O)NCc1ccccc1Cn1ccnc1` (stereo not given) the value was 32.3%. With `Cn1c(Cn2ncc(N3CCCCC3)cc2=O)nc2ccccc21` the figure was 40.3%. `Nc1nc(C2CCN(C(=O)c3cnccn3)CC2)cs1`: the INHIBITION is reported as 38.2%.

As for `Fc1cnc(N2CCO[C@H]3[C@H](OCC4CCOCC4)CC[C@@H]32)nc1`, the INHIBITION was 38.5%. With `CC(C)CN1CCC(N2CCC(C(=O)N(C)C)CC2)CC1` the figure was 18.6%; with `CC(C)Cc1cc(C(=O)N2CCC(Oc3cccnc3)CC2)n(C)n1`, 5.11%; with `CN(C(=O)NCc1ccsc1)C1CCN(c2ccccc2)C1=O` (stereo not given), -10.2%. With `c1cnc(C2CCCN2c2cnccn2)cn1` (stereo not given), the INHIBITION stood at 42.4%. For `O=c1[nH]cnc2c1CCN(S(=O)(=O)c1ccc(Cl)cc1)C2` the value was 36.2%; for `COc1cccc(CC2(C(=O)O)CCN(c3nccs3)CC2)c1`, 22.3%; for `OC1CCCN(CCNc2ncc(Cl)cc2F)C1` (stereo not given), 22.1%.

On to `Cc1c(C2CCCN(C(=O)C3CC3)C2)n2c(nc1=O)CCC2` (stereo not given), for which the INHIBITION worked out at 28.4%.

`CSc1ccc(-c2nc(CN3CCC(NC(C)=O)C3)c(C)o2)cc1` (stereo not given): the INHIBITION amounted to 66.8%. With `CSCCC(C)(O)CNS(=O)(=O)Cc1ccc(F)cc1` (stereo not given) the figure was 44.9%. With `CN1CC(=O)N(c2ccsc2)CC12CCN(C(=O)c1ccc[nH]1)C2` (stereo not given) the figure was 15.9%; with `CCc1noc(CN2CCN(C(=O)C3CC3)CC2)n1`, 54.4%; with `COc1cccc2cc(CNCc3ccnc(N(C)C)c3)oc12`, -4.94%. For `Fc1ccccc1CC1CCN(Cc2nccs2)CC1` the value was -131%.

As to `Cc1cc(C)c(C#N)c(NCCn2cnnc2C(C)C)n1`, the INHIBITION is on record as 58.9%. With `Cc1ccc(NC2CCN(C(=O)c3ccoc3C)CC2)nn1` the figure was 28.95%.

Turning to `O=C(c1ccoc1)N1CCC2(CCC(=O)N2Cc2ccncc2)CC1`, the INHIBITION is 43.8%.

On to `O=C(c1cnccn1)N1C[C@@H]2CCN(c3cnccn3)C[C@@H]2C1`, for which the INHIBITION was determined as 35.8%. With `O=C(c1ccsc1)N1CC[C@@H](N2CCOCC2)[C@@H]1Cc1ccccc1` the figure was -2.72%; with `COCC(=O)N1CC(c2csc(NC(C)=O)n2)C1`, 2.71%. With `CCCOC1CCCN(C(=O)c2csc(S(N)(=O)=O)c2)C1` (stereo not given) the figure was 0.991%. Consider `Nc1nccc(N2CCNC(C(=O)NCc3ccccn3)C2)n1` (stereo not given), for which the INHIBITION came to 52.6%. For `Cc1nsc(N2CCN(CC(=O)N(C3CC3)C(C)C3CC3)CC2)n1` (stereo not given) the value was 22.6%; for `CCOc1ccccc1C(C(=O)O)N(C)Cc1cc(C)[nH]n1` (stereo not given), 27.6%; for `Cc1cnn(CC2CCCN2C(=O)c2cccc(-n3ccc(C)n3)c2)c1` (stereo not given), -17%.

Turning to `O=C(CCC1CCCC1)N1CCC(c2cc3ncccc3c(O)n2)CC1`, the INHIBITION is reported as 55.6%. For the molecule `COc1ccc2c(ccn2CCC(=O)NCCC(=O)O)c1`, the INHIBITION is 42.1%. For `Cc1nc(C)n(CC2CCCN2c2ncnc3ccsc23)n1` (stereo not given) the value was 27.8%. As to `CCn1cc(C(=O)N2C[C@H]3CC(Oc4ccccc4)C[C@H]3C2)cn1` (stereo not given in full), the INHIBITION was -17.715%. For `O=C(CCn1ccc2cc(Br)ccc21)/N=c1\[nH]nc(C2CCCO2)s1` (stereo not given) the value was 35.1%; for `Cn1cnc(-c2nc(C(=O)NCC3CCCO3)c3ccccn23)c1` (stereo not given), 4.08%; for `CCC(=O)N1CCC(c2nc(N3CCOCC3)ncc2S(C)(=O)=O)CC1`, 36%. With `Cc1cnc(NCc2cnn(C)c2)nc1-c1cnn(C)c1` the figure was 61.2%; with `CCN(CC)CC(=O)N(C)C(c1cccc(F)c1)c1ccccn1` (stereo not given), -4.16%; with `Cc1cccc(CN2CC[C@@H]3O[C@@H](C(=O)N4CCN(C)CC4)C[C@@H]32)n1`, -5.25%. For `Cc1ccc(OCC2CCCN(CC3CCOCC3)C2)cc1` (stereo not given) the value was 51.1%.

Consider `CN(C)c1nc2cn(C3CCSCC3)c(=O)c-2c[nH]1`, for which the INHIBITION stood at 18.65%.

For `Cc1noc([C@@H]2C[C@@H]3CCN(c4nnc(C)s4)C[C@H]3O2)n1`, the INHIBITION came out at -21.1%. With `COc1c(CNCc2cccc(Cn3ccnc3C)c2)c(C)nn1C` the figure was 43.3%; with `CN(C)CC(=O)N1CCCCC1c1nc(N)ncc1-c1ccccc1` (stereo not given), 12.3%.

The values are drawn from ChEMBL document CHEMBL4513216, “Probing the Open Global Health Chemical Diversity Library for Multistage-Active Starting Points for Next-Generation Antimalarials” (ACS Infect Dis, 2020).
